# Sampled rows, rich in hits. Any-hit rate of the full collection: about 6%.
# D1 antagonist = antagonists of human D1 dopamine receptor | P21728 | HEK293 TREx D1 cells, calcium flux, dopamine EC80; hits give low values | activity change, negative = inhibition, % at 10 µM | hit rate 3.2% among 360,000 | AID 504652; in the data active = activity change below about -30%; also: % is scaled to controls: 0 for no effect and ±100 for the full control effect
# Target sequence (P21728 whole entry, looked up): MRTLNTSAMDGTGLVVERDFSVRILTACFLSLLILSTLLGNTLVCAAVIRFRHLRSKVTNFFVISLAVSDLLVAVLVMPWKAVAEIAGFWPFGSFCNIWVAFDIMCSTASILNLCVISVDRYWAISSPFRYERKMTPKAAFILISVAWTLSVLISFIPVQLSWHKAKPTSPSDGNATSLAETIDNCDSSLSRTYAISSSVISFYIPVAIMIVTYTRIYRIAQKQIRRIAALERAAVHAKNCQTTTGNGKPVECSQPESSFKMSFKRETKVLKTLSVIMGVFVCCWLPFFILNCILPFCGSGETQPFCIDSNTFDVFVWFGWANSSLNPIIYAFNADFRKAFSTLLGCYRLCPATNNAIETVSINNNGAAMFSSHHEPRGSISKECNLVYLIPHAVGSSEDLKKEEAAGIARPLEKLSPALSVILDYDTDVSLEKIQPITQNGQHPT
#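 Tetracycline-induced HEK293 T-REx cells with force-coupled D1 receptor were loaded with a no-wash calcium dye. Compound was added after a 10 s baseline and read kinetically for 180 s; EC80 dopamine was then added and calcium flux followed another 180 s.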
# D1 agonist = human D1 receptor agonism | P21728 | HEK293 T-REx D1 cells, calcium flux, agonist mode | activation, % at 2 µM | hit rate 1% among 360,000; in the data active = activation above about 30%; also: 0% is about no effect
#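 Agonism was scored from calcium flux recorded over 180 s (1 read/s) after pintool compound addition, following a 10-cycle baseline. Cells were inducible force-coupled HEK293 TREx D1, plated overnight at 30 C and loaded with no-wash calcium dye.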
# D1 PAM = human D1 dopamine receptor positive modulation; P21728; HEK293 TREx D1 cells, calcium flux, dopamine EC20 potentiation; potentiation, % at 10 µM; hit rate 0.036% among 360,000; AID 504651; in the data active = potentiation above about 30%; also: 0% is about no effect
# DRD3 antagonist = blocks the human D3 dopamine receptor. D3R cells, DiscoveRx beta-arrestin luminescence, antagonist mode; hits give low values. max response, negative = inhibition, %. hit rate 2.5% among 360,000. P35462; in the data active = max response below about -50%; inconclusive = no clear call, values can overlap the other calls; also: % is scaled to controls: 0 for no effect and ±100 for the full control effect
#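 Cells expressing the human receptor were seeded at 1500 cells/well, incubated overnight at 37 degrees C in 5% CO2, then exposed to library compounds with dopamine controls for 90 minutes at 37 degrees C before luminescent detection.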
# DRD3 agonist = D3 dopamine receptor (human) agonism. P35462. max activation, %. D3R DiscoveRx beta-arrestin cells, luminescence, 90 min. AID 652048. hit rate 0.58% among 410,000; in the data active = max activation above about 30%; also: 0% is about no effect
#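 Agonist mode: compounds and dopamine controls were applied to plated cells for 90 min at 37 degrees C after an overnight attachment at 1500 cells/well. Luminescent read-out followed 30 - 60 minutes at room temperature with DiscoveRx detection reagent.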
# BCR signal inh = blocks chronic active B-cell receptor signaling; ABC-DLBCL IkBa-CBG/CBR reporter, luminescence ratio, 4 h; Potency, µM (highest dose often 46.1 µM), without a hit: at the top dose activity change, negative = inhibition, usual class: inhibitors; hit rate 0.05% among 340,000; AID 493014; active = well fitted inhibition curve with a large enough effect in the signal ratio, with a control signal flat, not every such curve was filed as active; inconclusive = small, poorly fitted or top-dose-only effect, or effect the other way, or a change in a side signal; the % refers to the signal ratio;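 also: potency is read from the fitted curve at half-maximal effect; plate controls were basal doxycycline-induced cells for no effect and cells given 10 µM MG132 for full effect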
#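 Compounds up to 46 uM were incubated four hours with TMD8 cells whose green CBG68 luciferase is fused to IkappaBalpha; red CBR luminescence normalised the signal, and concentration-effect curves were fitted to fusion, red and ratio data.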
# An asterisk follows results filed as active; ? = inconclusive; nt = no result shown.
SMILES,D1 antagonist,D1 agonist,D1 PAM,DRD3 antagonist,DRD3 agonist,BCR signal inh
Cc1nn(-c2ccc(N3CCCC3)nn2)c(C)c1CCC(=O)Nc1ccc(F)c(Cl)c1,1,1,-3,nt,5,nt
COc1ccc(OCc2nnc(SCC(=O)N3c4ccccc4Sc4ccc(Cl)cc43)o2)cc1,-3,6,0,30,0,13%
COc1cccc(C(C(=O)NCc2ccccc2)N2CCN(c3cccc(C)c3C)CC2)c1OC (stereo not given),nt,nt,nt,3,2,nt
COc1ccc(-c2cc(C(=O)N/N=C(\C)c3cccnc3)c3ccccc3n2)cc1,-58*,0,-3,?,-39,?
Cc1ccccc1-c1nc(S(=O)(=O)c2ccc(Cl)cc2)c(NCCN2CCOCC2)o1,75,-2,-3,?,-24,?
CC1=C(C(=O)N2CCCCCC2)CC(CC(=O)NCC2CCCCC2)C(=O)N1Cc1ccc(F)cc1 (stereo not given),nt,nt,nt,-64*,-8,nt
COc1cc(NC(=O)Cn2nc(C(F)(F)F)c(Br)c2C)cc([N+](=O)[O-])c1,-34*,22,-2,-14,0,2%
COC/C=C/C1=CC2=CC(=O)C(C)(OC(=O)c3cnc4ccccc4n3)C(=O)C2=CN1Cc1ccccc1 (stereo not given),2,1,-2,-65*,-16,9%
CCc1ccccc1-n1c(SCC(=O)Nc2ccc(C)cc2)nc2n[nH]c(C)c2c1=N,-8,1,5,nt,1,?
COc1ccc(CCN2C(=O)c3ccccc3C2c2nnnn2Cc2ccccc2)cc1OC (stereo not given),nt,nt,nt,-2,13,nt
CN1CCN(c2nc(C#N)cc(-c3ccccc3)n2)CC1,-25,6,-11,-74*,-11,?
CC(C)C1NCCc2c1sc1ccccc21 (stereo not given),nt,nt,nt,-61*,-28,nt
O=C1NC(Cc2ccccc2)c2nc3ccc(F)cc3c(=O)n2-c2cc3ccccc3cc21 (stereo not given),nt,nt,nt,56,2,nt
O=Cc1ccc(O)c2ncccc12,-21,1,-4,-83*,-25,?
O=C1/C(=C/c2ccc([N+](=O)[O-])cc2)Oc2cc(O)ccc21,-7,16,-4,-2,7,?
O=C(COC(=O)C1CCN(S(=O)(=O)c2cccc3cccnc23)CC1)c1ccc(F)cc1,-4,0,-1,-52*,5,9%
O=C(Nc1ccccc1N1CCCC1)c1cc(Cl)ccc1Cl,-5,0,-5,22,1,?
N#Cc1c(-c2cccnc2)c2c([nH]c1=O)-c1ccccc1OC2,-31*,1,3,16,5,9%
CCc1nn2c(=O)cc(COC(=O)CNC(=O)COc3ccc(C)cc3)nc2s1,-52*,1,-10,nt,-17,nt
C=C1CCN([C@@H](CC(C)C)C(=O)NCCC(C)C)S(=O)(=O)c2ccccc21,nt,nt,nt,-50*,-24,nt
CC(C)(C)NC(=O)Cn1cc(S(=O)(=O)Cc2ccc(F)cc2)c2ccccc21,6,2,-1,nt,1,nt
O=C(Cn1c(SCC(=O)Nc2ccc(F)cc2)nc2ccccc21)NCc1ccccc1Cl,-20,33*,0,nt,1,nt
C=C1C(=O)c2sccc2C(c2ccc(OC)c(OC)c2)C1COC(C)=O (stereo not given),nt,nt,nt,-116*,-32,nt
O=c1oc2ccccc2c(Cl)c1CN1CCCCC1,-14,1,-8,-76*,-21,?
COc1ccc(NCc2nc3ccccc3n2CCOc2ccccc2C)cc1,-10,-1,0,nt,0,nt
SMILES,D1 antagonist,D1 agonist,D1 PAM,DRD3 antagonist,DRD3 agonist,BCR signal inh
COc1ccccc1N(CC(N)=O)S(=O)(=O)c1ccc(C)cc1,-3,2,-7,-76*,9,1%
COC(=O)c1c(-c2ccc(SC)cc2)sc2ccccc12,nt,7,-2,42,56*,?
Cn1c(SCC(=O)N2CCCc3ccccc32)ncc(C(=O)Nc2ccc(Cl)cc2)c1=O,nt,0,-1,nt,6,0%
Cc1cccc(C(=O)Oc2c(Br)cc(Br)cc2/C=N/NC(=O)c2ccncc2)c1,0,5,-3,7,-8,6%
CC(=O)Nc1cccc(Nc2cnccn2)c1,nt,nt,nt,-5,0,nt
COc1ccc(N2CC(O)(c3ccc(F)cc3)[N+]3=C2CCCC3)cc1 (stereo not given),-4,1,-7,?,1,0%
CCOC(=O)C(CC)n1nc(C)c2c(C)n(-c3ccc(C)cc3)nc2c1=O (stereo not given),-48*,5,-4,nt,4,nt
Clc1ccccc1CN(Cc1ccccc1)c1ncnc2nc[nH]c12,9,-4,1,-64*,1,?
CCn1c2ccccc2c2cc(NC(=O)c3cc(C)on3)ccc21,-45*,0,-15,-14,-3,15%
CCOc1ccc(C2C(C(=O)Nc3ccccc3)=C(C)Nc3nc(-c4ccccc4Cl)nn32)cc1OC (stereo not given),-15,5,3,nt,-5,nt
COC(=O)c1c(-c2ccc(SC)cc2)sc2ccc(OC)cc12,nt,nt,nt,16,38*,4%
Cc1ccc(C)c(Sc2ccc(NC(=O)CCN3C(=O)NC4(CCCC4)C3=O)cc2)c1,-33*,7,5,-1,0,?
CCOC(=O)CNC(=O)Nc1cc(C(=O)NCc2ccc(C(C)C)cc2)ccc1N1CCCC1,0,2,-1,nt,-5,nt
CC(=O)c1ccc(NS(=O)(=O)c2ccc(-n3cccn3)cc2)cc1,-16,10,-2,nt,-6,nt
Cc1ccc(C)c(NC(=O)CSc2ncc3c(n2)-c2cc(Cl)ccc2N(Cc2ccccc2F)S3(=O)=O)c1,-13,4,1,nt,6,nt
O=C(c1ccccc1Cl)n1nc(-c2cccnc2)nc1NCc1ccc(F)cc1,-1,9,-4,nt,-19,nt
COc1cc(S(=O)(=O)N2CCCCCC2)ccc1Cl,-14,7,0,-17,-1,-8%
Cc1ccc(NC(=S)NC2CC3CCC(C2)N3Cc2ccco2)cc1C (stereo not given),-89*,8,-17,-23,-21,-21%
CCN(CC(=O)Nc1c(F)cccc1F)C(=O)Cc1c(C)nc2ccccc2c1C,-49*,0,-2,-1,-9,-11%
COc1ccc(C(=O)Nc2ccccc2C(=O)Nc2cc(C)ccn2)cc1,2,2,13,-63*,3,?

# Screening results as filed in PubChem BioAssay.
